# Data reported in PubChem BioAssay AID1159580 (chemical genetic matrix, 2015).
# The campaign covered roughly 5,500 compounds. About 2,000 (36%) were called active. Not shown: some 18% with an inconclusive outcome. Some of the results follow. Values without a mark were called inactive. No stated cut-off is given here; in the data, active means normalized growth mostly below about 0.91 (no sharp cut-off); inconclusive means no clear call, values can overlap the other calls; inactive means mostly above about 0.92.
# Assay: chemical genetic growth profiling, strain panel (AID 1159580);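 further: tested at 20 µM; growth read once vehicle control cultures reached saturation at 30 °C; 1 = growth at the plate median or of vehicle wells; lower values mean less growth of the strain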
# Conditions: S. cerevisiae deletion strains, growth OD
# [1] = locus YAL040C, strain CLN3, hits give low values
# [2] = locus YCL061C, strain MRC1 (second series), hits give low values
# [3] = locus YDR150W, strain NUM1, hits give low values
# [4] = locus YDR363W, strain ESC2, hits give low values
# [5] = locus YER002W, strain NOP16, hits give low values
# [6] = locus YNL175C, strain NOP13, hits give low values
# [7] = locus YNL197C, strain WHI3, hits give low values
# [8] = locus YNL224C, strain SQS1, hits give low values
# [9] = locus YOR083W, strain WHI5 (second series), hits give low values
compound,measurement,setting,value
S=c1[nH]nc(Nc2ccc(I)cc2)s1,normalized growth,"locus YAR019C, strain CDC15, hits give low values",0.839 (active)
same,normalized growth,"locus YBL105C, strain PKC1, hits give low values",0.874 (active)
same,normalized growth,"locus YBR135W, strain CKS1, hits give low values",0.881 (active)
same,normalized growth,"locus YBR136W, strain MEC1, hits give low values",0.871 (active)
same,normalized growth,"locus YBR160W, strain CDC28, hits give low values",0.885 (active)
same,normalized growth,"locus YDL017W, strain CDC7, hits give low values",0.873 (active)
same,normalized growth,"locus YDL028C, strain MPS1, hits give low values",0.873 (active)
same,normalized growth,"locus YDL101C, strain DUN1, hits give low values",0.917
same,normalized growth,"locus YDL108W, strain KIN28, hits give low values",0.868 (active)
same,normalized growth,"locus YDL132W, strain cdc53, hits give low values",0.904
same,normalized growth,"locus YDL214C, strain PRR2, hits give low values",0.722
same,normalized growth,"locus YDR052C, strain DBF4, hits give low values",0.874 (active)
same,normalized growth,"locus YDR054C, strain cdc34, hits give low values",0.912
same,normalized growth,"locus YDR226W, strain ADK1, hits give low values",0.878 (active)
same,normalized growth,"locus YDR477W, strain SNF1, hits give low values",0.644 (active)
same,normalized growth,"locus YER123W, strain YCK3, hits give low values",0.504 (active)
same,normalized growth,"locus YER133W, strain GLC7, hits give low values",0.607 (active)
same,normalized growth,"locus YFL009W, strain cdc4, hits give low values",0.845 (active)
same,normalized growth,"locus YFL029C, strain CAK1, hits give low values",0.814 (active)
same,normalized growth,"locus YFR003C, strain YPI1, hits give low values",0.869 (active)
same,normalized growth,"locus YFR019W, strain FAB1, hits give low values",0.813
same,normalized growth,"locus YFR028C, strain CDC14, hits give low values",0.871 (active)
same,normalized growth,"locus YGR040W, strain KSS1, hits give low values",0.658 (active)
same,normalized growth,"locus YGR052W, strain FMP48, hits give low values",0.744
same,normalized growth,"locus YGR092W, strain DBF2, hits give low values",0.326 (active)
same,normalized growth,"locus YHR030C, strain SLT2, hits give low values",0.279 (active)
same,normalized growth,"locus YHR079C, strain IRE1, hits give low values",0.362 (active)
same,normalized growth,"locus YHR082C, strain KSP1, hits give low values",0.653
same,normalized growth,"locus YHR205W, strain SCH9, hits give low values",0.821
same,normalized growth,"locus YIL147C, strain SLN1, hits give low values",0.866 (active)
same,normalized growth,"locus YJL095W, strain BCK1, hits give low values",0.396 (active)
same,normalized growth,"locus YJL128C, strain PBS2, hits give low values",0.882
same,normalized growth,"locus YJL157C, strain FAR1, hits give low values",0.699 (active)
same,normalized growth,"locus YJR016C, strain ILV3, hits give low values",0.85 (active)
same,normalized growth,"locus YJR066W, strain TOR1 (second series), hits give low values",0.14 (active)
same,normalized growth,"locus YJR066W, strain TOR1, hits give low values",0.462 (active)
same,normalized growth,"locus YKL048C, strain ELM1, hits give low values",0.857
same,normalized growth,"locus YKL067W, strain YNK1, hits give low values",0.746
same,normalized growth,"locus YKL101W, strain HSL1, hits give low values",0.77
same,normalized growth,"locus YKL193C, strain SDS22, hits give low values",0.849 (active)
same,normalized growth,"locus YKL203C, strain TOR2, hits give low values",0.648 (active)
same,normalized growth,"locus YLR113W, strain HOG1, hits give low values",0.51 (active)
same,normalized growth,"locus YLR133W, strain CKI1, hits give low values",0.745
same,normalized growth,"locus YLR403W, strain SFP1, hits give low values",0.566 (active)
same,normalized growth,"locus YML070W, strain DAK1, hits give low values",0.676 (active)
same,normalized growth,"locus YMR001C, strain CDC5, hits give low values",0.85 (active)
same,normalized growth,"locus YMR205C, strain PFK2 (second series), hits give low values",0.743 (active)
same,normalized growth,"locus YMR277W, strain FCP1, hits give low values",0.863 (active)
same,normalized growth,"locus YNL006W, strain LST8, hits give low values",0.87 (active)
same,normalized growth,"locus YNL020C, strain ARK1, hits give low values",0.71 (active)
same,normalized growth,"locus YNL161W, strain CBK1, hits give low values",0.87 (active)
same,normalized growth,"locus YNL183C, strain NPR1, hits give low values",0.516 (active)
same,normalized growth,"locus YNL207W, strain RIO2, hits give low values",0.818 (active)
same,normalized growth,"locus YNL222W, strain SSU72, hits give low values",0.864 (active)
same,normalized growth,"locus YNL307C, strain MCK1 (second series), hits give low values",0.701
same,normalized growth,"locus YOL078W, strain AVO1, hits give low values",0.847 (active)
same,normalized growth,"locus YOL136C, strain PFK27, hits give low values",0.651 (active)
same,normalized growth,"locus YOR061W, strain CKA2, hits give low values",0.755
same,normalized growth,"locus YOR119C, strain RIO1, hits give low values",0.61 (active)
same,normalized growth,"locus YOR231W, strain MKK1, hits give low values",0.447 (active)
same,normalized growth,"locus YOR329C, strain SCD5, hits give low values",0.847 (active)
same,normalized growth,"locus YPL031C, strain PHO85, hits give low values",0.495 (active)
same,normalized growth,"locus YPL153C, strain RAD53, hits give low values",0.512 (active)
same,normalized growth,"locus YPL204W, strain HRR25, hits give low values",0.486 (active)
same,normalized growth,"locus YPL209C, strain IPL1, hits give low values",0.85 (active)
same,normalized growth,"locus YPL256C, strain CLN2, hits give low values",0.438 (active)
same,normalized growth,"locus YPR025C, strain CCL1, hits give low values",0.863 (active)
same,normalized growth,"locus YPR106W, strain ISR1, hits give low values",0.894
same,normalized growth,"locus YPR111W, strain DBF20, hits give low values",0.911
same,normalized growth,"strain NNK1, hits give low values",0.893
same,normalized growth,"strain TSCII, hits give low values",0.838 (active)
Oc1cc2c(cc1O)CN(C(=S)NCCc1ccc(Cl)cc1)CCC2,normalized growth,"locus YAL013W, strain DEP1, hits give low values",0.609 (active)
same,normalized growth,[1],1.09
same,normalized growth,[2],0.683 (active)
same,normalized growth,[3],0.656 (active)
same,normalized growth,[4],0.879
same,normalized growth,[5],1
same,normalized growth,"locus YGR078C, strain PAC10, hits give low values",0.995
same,normalized growth,"locus YGR229C, strain SMI1, hits give low values",0.128 (active)
same,normalized growth,"locus YJR075W, strain HOC1, hits give low values",0.718 (active)
same,normalized growth,"locus YMR263W, strain SAP30, hits give low values",0.994
same,normalized growth,"locus YNL128W, strain TEP1, hits give low values",0.975
same,normalized growth,[6],1
same,normalized growth,[7],0.98
same,normalized growth,[8],0.997
same,normalized growth,"locus YNL322C, strain KRE1, hits give low values",0.992
same,normalized growth,[9],0.897
O=C(O)C1CCNCC1,normalized growth,[1],1
same,normalized growth,[2],0.998
same,normalized growth,[3],1
same,normalized growth,[4],0.964
same,normalized growth,[5],0.995
same,normalized growth,"locus YNL153C, strain GIM3, hits give low values",1.01
same,normalized growth,[6],0.992
same,normalized growth,[7],0.992
same,normalized growth,[8],0.997
same,normalized growth,[9],1.01
same,normalized growth,"locus YPL055C, strain LGE1, hits give low values",1.01
